Measured values as given in PubChem BioAssay (Tox21).
Where “and” joins values, the source holds several entries; their conditions need not be identical. Equal values may be shown once. Inconclusive results are not listed. Entries that show only a call come without a potency. A structure can be active in one record and inactive in another. Calls of active or inactive are those of the source. Unless noted, calls follow the shape of the dose curve; as a rule, active = well fitted cell-killing curve with a large enough effect in the repeat runs; inconclusive = weak or mixed curves, or effect the other way; inactive = no such curve, though single readings can be large or run the other way.

Test system: not listed separately
Experiment: qHTS assay to identify small molecule agonists of the estrogen receptor alpha (ER-alpha) signaling pathway in the presence of an antagonist - cell viability counter screen (AID 1259386);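 also: cells exposed to compounds for 22 h at 37 °C before the viability read; nearly all actives have a fitted effect of over 30% in size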; also: potency is read from the fitted curve at half-maximal effect
Settings: VM7Luc4E2 viability, CellTiter-Fluor fluorescence, 22 h; series mostly up to 92.4 µM
In short: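 VM7Luc4E2, stripped-serum pre-culture 5 d; 24hr plating; +ICI-182,780 10.0nM final; cpds 15 conc, 22hr, 37C/5% CO2; CellTiter-Fluor added at 21hr, fluorescence 1hr later.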

Compound	Potency
Nc1ccc([N+](=O)[O-])cc1N	48.5 µM (active) and 38.6 µM (active)
N#CCCCCC#N	inactive
C[N+](C)(C)CC(=O)O	inactive
O=S(=O)(O)C(F)(F)C(F)(F)C(F)(F)C(F)(F)C(F)(F)C(F)(F)C(F)(F)C(F)(F)F	inactive
CC(C)(C#N)N=NC(C)(C)C#N	inactive
Cl	inactive
CCCCCCCCCC(CC)c1ccc(S(=O)(=O)O)cc1 (stereo not drawn)	inactive
O=[N+]([O-])c1ccc(Cl)c([N+](=O)[O-])c1	31.1 µM (active) and 27.3 µM (active)
Clc1ccc(C(Cl)(Cl)Cl)cc1	inactive
CC(C)=CC1C(C(=O)OCN2C(=O)C3=C(CCCC3)C2=O)C1(C)C (stereo not drawn)	inactive
C[N+](C)(C)C	inactive
CCCCOCC1CO1 (stereo not drawn)	inactive
ClCC(Cl)CCl	inactive
CCCCOCCOC(C)=O	inactive
NN=C(N)N	inactive
COP(=S)(OC)Oc1ccc(S(=O)(=O)N(C)C)cc1	inactive
CCC(=O)Nc1ccc(Cl)c(Cl)c1	inactive
CCC[CH2][Sn]([Cl])([CH2]CCC)[CH2]CCC	10.9 µM (active) and 30.6 µM (active)
[Cl-].[Cl-].[Cl-].[Fe+3]	inactive

Compound	Potency
ClC(Cl)=C(Cl)C(Cl)=C(Cl)Cl	inactive
CCCCC(C#N)(Cn1cncn1)c1ccc(Cl)cc1 (stereo not drawn)	inactive
CCOP(=S)(OCC)SCSC(C)(C)C	inactive
C[N+](C)(C)CC(=O)[O-]	inactive
O=NN(c1ccccc1)c1ccccc1	inactive
O=C1Nc2ccc(Cl)cc2C(c2ccccc2)=NC1O (stereo not drawn)	inactive
CCOP(=S)(OCC)SCn1c(=O)oc2cc(Cl)ccc21	inactive
CC1CC(=O)O1 (stereo not drawn)	inactive
CNC(=S)S	inactive
C[C@]12CC[C@H]3[C@@H](CCC4=CC(=O)CC[C@@H]43)[C@@H]1CC[C@@H]2O	inactive
c1ccc(C2CO2)cc1 (stereo not drawn)	inactive
CCC1(c2ccc(N)cc2)CCC(=O)NC1=O (stereo not drawn)	inactive
CC(C)(c1ccccc1)c1ccc(O)c(C(C)(C)c2ccccc2)c1	68 µM (active)
CC[n+]1c(-c2ccccc2)c2cc(N)ccc2c2ccc(N)cc21	48.3 µM (active) and 26.6 µM (active)
CCOP(=O)(O)OCC (tested in a mixture with another compound)	inactive and 60.6 µM (active)
O=C(O)c1nn(Cc2ccc(Cl)cc2Cl)c2ccccc12	inactive
CC(C)(c1ccc(OCC2CO2)cc1)c1ccc(OCC2CO2)cc1 (stereo not drawn)	inactive
C[C@]12CCC(=O)C=C1CC[C@@H]1[C@@H]2CC[C@@]2(C)[C@H]1CC[C@]2(C)O	inactive
O=C1C(Cl)=C(Cl)C(=O)c2ccccc21	43.4 µM (active) and 61.1 µM (active)

Target: Progesterone receptor (Homo sapiens) (UniProt P06401)
Sequence (P06401 whole entry, looked up): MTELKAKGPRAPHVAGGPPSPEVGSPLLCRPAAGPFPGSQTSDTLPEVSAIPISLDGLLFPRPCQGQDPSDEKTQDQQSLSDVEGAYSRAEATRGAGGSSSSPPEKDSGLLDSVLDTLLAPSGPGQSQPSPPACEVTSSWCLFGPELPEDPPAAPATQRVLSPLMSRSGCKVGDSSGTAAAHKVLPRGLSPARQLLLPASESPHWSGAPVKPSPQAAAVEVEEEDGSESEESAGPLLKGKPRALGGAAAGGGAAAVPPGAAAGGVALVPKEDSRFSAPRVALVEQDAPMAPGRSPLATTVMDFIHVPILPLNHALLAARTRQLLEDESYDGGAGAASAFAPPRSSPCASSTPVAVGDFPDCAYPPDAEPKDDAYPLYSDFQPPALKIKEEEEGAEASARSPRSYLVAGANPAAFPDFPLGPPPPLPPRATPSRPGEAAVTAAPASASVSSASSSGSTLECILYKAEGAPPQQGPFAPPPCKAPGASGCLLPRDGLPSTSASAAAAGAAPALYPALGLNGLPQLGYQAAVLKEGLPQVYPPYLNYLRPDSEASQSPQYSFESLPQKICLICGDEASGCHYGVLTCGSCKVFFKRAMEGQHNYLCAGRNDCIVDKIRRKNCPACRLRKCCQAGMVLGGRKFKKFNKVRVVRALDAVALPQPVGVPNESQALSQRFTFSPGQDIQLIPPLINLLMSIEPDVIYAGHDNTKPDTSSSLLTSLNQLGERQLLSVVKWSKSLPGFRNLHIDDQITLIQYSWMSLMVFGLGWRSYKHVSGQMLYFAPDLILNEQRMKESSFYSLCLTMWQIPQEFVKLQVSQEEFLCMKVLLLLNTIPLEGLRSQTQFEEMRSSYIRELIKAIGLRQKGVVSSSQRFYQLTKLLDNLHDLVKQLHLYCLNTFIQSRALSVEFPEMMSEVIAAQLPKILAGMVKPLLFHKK
Experiment: qHTS assay to identify small molecule agonists of the progesterone receptor (PR) signaling pathway (AID 1346784; calls by dose curve; also: nearly all actives have a fitted effect of over 30% in size)
Settings: PR-UAS-bla HEK293T, beta-lactamase FRET ratio, 16 h; series mostly up to 92.4 µM
In short: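 Agonist qHTS: compounds pinned onto 3,000 PR-UAS-bla HEK 293T cells per well in charcoal-stripped serum medium, 16hr at 37C, then beta-lactamase activity measured by LiveBLAzer FRET fluorescence after 2 hours at room temperature.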

Compound	Potency
Nc1ccc([N+](=O)[O-])cc1N	inactive
N#CCCCCC#N	inactive
C[N+](C)(C)CC(=O)O	inactive
O=S(=O)(O)C(F)(F)C(F)(F)C(F)(F)C(F)(F)C(F)(F)C(F)(F)C(F)(F)C(F)(F)F	inactive
CC(C)(C#N)N=NC(C)(C)C#N	inactive
Cl	inactive
Clc1ccc(C(Cl)(Cl)Cl)cc1	inactive
CC(C)=CC1C(C(=O)OCN2C(=O)C3=C(CCCC3)C2=O)C1(C)C (stereo not drawn)	inactive
C[N+](C)(C)C	inactive
CCCCOCC1CO1 (stereo not drawn)	inactive
ClCC(Cl)CCl	inactive
CCCCOCCOC(C)=O	inactive
NN=C(N)N	inactive
COP(=S)(OC)Oc1ccc(S(=O)(=O)N(C)C)cc1	inactive
CCC(=O)Nc1ccc(Cl)c(Cl)c1	inactive
[Cl-].[Cl-].[Cl-].[Fe+3]	inactive

Compound	Potency
ClC(Cl)=C(Cl)C(Cl)=C(Cl)Cl	inactive
CCCCC(C#N)(Cn1cncn1)c1ccc(Cl)cc1 (stereo not drawn)	inactive
CCOP(=S)(OCC)SCSC(C)(C)C	inactive
C[N+](C)(C)CC(=O)[O-]	inactive
O=NN(c1ccccc1)c1ccccc1	inactive
O=C1Nc2ccc(Cl)cc2C(c2ccccc2)=NC1O (stereo not drawn)	inactive
CCOP(=S)(OCC)SCn1c(=O)oc2cc(Cl)ccc21	inactive
CC1CC(=O)O1 (stereo not drawn)	inactive
CNC(=S)S	inactive
c1ccc(C2CO2)cc1 (stereo not drawn)	inactive
CCC1(c2ccc(N)cc2)CCC(=O)NC1=O (stereo not drawn)	inactive
CC[n+]1c(-c2ccccc2)c2cc(N)ccc2c2ccc(N)cc21	inactive
CCOP(=O)(O)OCC (tested in a mixture with another compound)	inactive
O=C(O)c1nn(Cc2ccc(Cl)cc2Cl)c2ccccc12	inactive
O=C1C(Cl)=C(Cl)C(=O)c2ccccc21	inactive

Target: Progesterone receptor (Homo sapiens) (UniProt P06401)
Experiment: qHTS assay to identify small molecule antagonists of the progesterone receptor (PR) signaling pathway (AID 1346795; active = well fitted inhibition curve with a large enough effect in the signal ratio in the repeat runs, not every such curve was filed as active; the % refers to the signal ratio; also: potency is read from the fitted curve at half-maximal effect)
Settings: PR-UAS-bla HEK293T, beta-lactamase FRET ratio, 16 h; series mostly up to 92.4 µM
In short: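 Antagonist mode with agonist R5020 at 1 nM final and 16 hr incubation at 37C. Reporter was beta-lactamase driven by UAS in HEK293T (PR-UAS-bla), 2% charcoal-stripped serum; signal from LiveBLAzer FRET substrate, 2 hr at room temperature.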

Compound	Potency
N#CCCCCC#N	inactive
C[N+](C)(C)CC(=O)O	inactive
CC(C)(C#N)N=NC(C)(C)C#N	inactive
CC(C)=CC1C(C(=O)OCN2C(=O)C3=C(CCCC3)C2=O)C1(C)C (stereo not drawn)	inactive
C[N+](C)(C)C	inactive
ClCC(Cl)CCl	inactive
CCCCOCCOC(C)=O	inactive
[Cl-].[Cl-].[Cl-].[Fe+3]	inactive
C[N+](C)(C)CC(=O)[O-]	inactive
CC1CC(=O)O1 (stereo not drawn)	inactive
CNC(=S)S	inactive
c1ccc(C2CO2)cc1 (stereo not drawn)	inactive
CCOP(=O)(O)OCC (tested in a mixture with another compound)	inactive and 60.6 µM (active)
C[C@]12CCC(=O)C=C1CC[C@@H]1[C@@H]2CC[C@@]2(C)[C@H]1CC[C@]2(C)O	inactive
